Source: PubChem BioAssay
HCV inhibitor = HCV inhibition. Potency, µM (doses to about 41.8 µM), inactives show top-dose activity change, negative = inhibition, actives largely listed as inhibitors. 340,000 tested, 3.4% active. Huh7.5.1 HCVcc-Cre infection, luciferase reporter, 44 h. AID 651820; further: potency means the concentration at half of the fitted maximal effect; on the % scale 0 is the no-effect control and ±100 the full control effect
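After 44 h co-culture of compound, cells and HCVcc-Cre (~0.5 moi), substrate is added for 15 min at room temperature and luciferase measured over 15 sec. Cells were seeded at 1,000/well and pre-cultured 4 h.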
Sm TGR inh = S. mansoni TGR enzyme inhibition; Q962Y6; purified TGR, DTNB reduction, TNB absorbance 405 nm; Potency, µM (top dose mostly 114 µM), for the others: top-dose activity change, negative = inhibition, usual class: inhibitors; 360,000 tested, 3% active; further: potency means the concentration at half of the fitted maximal effect; on the % scale 0 is the no-effect control and ±100 the full control effect; nearly all actives have a fitted effect of over 60% in size
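TGR 20 nM + NADPH 100 uM (dispensed conc.), cpd preinc 15 min RT; start with NADPH (500 uM addition) then DTNB (15 mM addition). Kinetic TNB absorbance, 405 nm filter. Four-parameter Hill fit across titration.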
SARS PLpro yeast = blocks SARS-CoV papain-like protease in a yeast assay; S. cerevisiae expressing SARS-CoV PLpro, growth rescue; Potency, µM (titrated, usually from 32.9 µM), for the others: at the top dose activity, positive = growth rescue, actives largely listed as activators; 330,000 tested, 0.19% active; AID 485353; calls by dose curve; further: potency means the concentration at half of the fitted maximal effect; 0% is about no effect; nearly all actives have a fitted effect of over 55% in size
Pf growth 48h = P. falciparum growth inhibition at 48 hours (one generation) | P. falciparum luciferase growth in erythrocytes, 48 h | Potency, µM (titrated, usually from 28.7 µM), without a hit: at the top dose activity change, negative = inhibition, most hits filed as inhibitors | 310,000 tested, 5.9% active; further: potency means the concentration at half of the fitted maximal effect; on the % scale 0 is the no-effect control and ±100 the full control effect
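Compounds are pin-transferred into medium, infected erythrocytes (2% hematocrit, 0.1% parasitemia final) are added, and plates sit one parasite generation at 37 C in 5% CO2. Detection reagent is then added and luminescence measured.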
HCMV antiviral = human cytomegalovirus inhibition; HFF cells, HCMV-luciferase reporter, 72 h; hits give low values; activity change, negative = inhibition, % at 57.5 µM; 410,000 tested, 4.5% active; in the data active means activity change below about -60%; inconclusive means no clear call, values can overlap the other calls; inactive means above about -39%; further: on the % scale 0 is the no-effect control and ±100 the full control effect
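Luciferase read-out from HCMV-luciferase-infected HFFs (MOI 1 PFU/cell) 72 h post infection at 37C; compounds added after 16 h cell attachment; activity normalized between buffer-only basal and Salinomycin (10uM) inhibitor controls.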
Pf growth 96h = P. falciparum growth inhibition at 96 hours; P. falciparum luciferase reporter growth, 96 h; Potency, µM (doses to about 28.7 µM), for inactives: top-dose activity change, negative = inhibition, hits mostly inhibitors; 320,000 tested, 6.9% active; further: potency means the concentration at half of the fitted maximal effect; on the % scale 0 is the no-effect control and ±100 the full control effect
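Delayed-death screen, second-generation endpoint: infected erythrocytes, 2% hematocrit, 0.05% parasitemia final; 96 hours at 37 C, 5% CO2; luciferase detection reagent; luminescence decrease equals reduced growth.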
Numbers without * were called inactive; ? = inconclusive; · = no result shown; [ ] = remark or other dose. Most compounds without a hit are left out; they make up all but 15% or so of the library. Unless noted, the call rests on the fitted dose curve; in most records, active means well fitted curve in the direction sought with a large enough effect; inconclusive means small, poorly fitted or top-dose-only effect, or another doubt; inactive means no such curve, though single readings can be large; an effect the other way counts as inactive or inconclusive.

SMILES	HCV inhibitor	Sm TGR inh	SARS PLpro yeast	Pf growth 48h	HCMV antiviral	Pf growth 96h
O=C(CN1CCN(c2ccc(O)cc2)CC1)Nc1ccccc1C(=O)NCCc1ccccc1	12.6µM*	39.8µM*	-2.1%	?	-60.5*	?
CCCOc1ccc(-c2nonc2NC(=O)c2ccco2)cc1OCCC	·	2.4%	·	·	-4.0	·
COc1ccc2c(c1)c1c(c(=O)n(-c3ccccc3C)c(=O)n1Cc1c(F)cccc1Cl)n2C	·	18.8%	·	·	10.4	·
O=C1c2ccccc2C(Nc2cccnc2)N1Cc1ccc2c(c1)OCO2 (stereo not drawn)	6.6%	-15.1%	-6.4%	-13.8%	43.2	1.47µM*
CC1CCN(S(=O)(=O)c2cccc(C(=O)Nc3ccccc3)c2)CC1	?	9.3%	1.2%	?	-17.4	2.62µM*
CC1(C)O[C@@H]2C[C@H]3[C@@H]4CCC5=CC(=O)C=C[C@]5(C)[C@@]4(F)[C@@H](O)C[C@]3(C)[C@]2(C(=O)CO)O1	-6.2%[8.37 µM]	-13.0%	-3.5%	?	36.8	?
CCC(C)OC(=O)C1=C(C)NC2=C(C(=O)C(C(=O)OC)C(C)C2)C1c1ccc(N(C)C)cc1 (stereo not drawn)	?	1.3%	-16.4%	?	29.1	?
Cn1nc(CC(=O)Nc2cccc3ncccc23)c2ccccc2c1=O	?	-1.2%	5.2%	5.7%	-66.6*	·
CCOC(=O)CNc1nnc(SCC(=O)OCC)[nH]c1=O	15.3%	56.2µM*	-0.6%	11.7%	18.3	60.8%
CCCCN(C)C(=O)c1sc2ncn(CC)c(=O)c2c1C	-12.8%	0.5%	·	6.6%	11.5	10.4µM*
Cn1c(=O)[nH]c2cc(-c3noc(-c4ccc(F)cc4)n3)ccc21	·	4.1%	·	·	18.3	·
CCOc1ccc(C2C(C(=O)c3ccc(C)o3)=C(O)C(=O)N2CCN2CCOCC2)cc1OC (stereo not drawn)	23.1%	50.1µM*	1.7%	-5.9%	39.0	15.3%
CCOC(=O)C1=C(N)n2c(s/c(=C\c3ccco3)c2=O)=C(C(=O)OCC)C1c1ccco1 (stereo not drawn)	?	-35.1%	-5.5%	?	-25.9	·
CCOc1ccc(C(=O)Nc2cccc(-c3nc4cccnc4s3)c2C)cc1OCC	·	-5.1%	·	·	10.1	·
CCc1nnc(NC(=O)c2nc(SCc3cccc(C)c3)ncc2Cl)s1	·	-2.0%	·	·	0.2	·
Cc1ccc2cc(CCNC(=O)c3ccc(S(=O)(=O)N4CCOCC4)cc3)c(=O)[nH]c2c1	·	1.2%	?	?	-23.9	13.1µM*
Cc1ccc(Cl)cc1NC(=O)c1cc2ccccc2cc1O	?	3.6%	-4.8%	0.928µM*	-99.6*	0.294µM*
CC(C)n1c(SCC(=O)c2ccc3c(c2)OCCO3)nc2c1c(=O)n(C)c(=O)n2C	12.6µM*	-7.7%	3.5%	-17.1%	-19.2	-24.4%
CC(=O)NC(Cc1ccccc1C)C(=O)NC1CCN(c2c3c(nc4ncnn24)CCC3)CC1 (stereo not drawn)	·	·	·	·	-33.5	·
COc1cc2c(c(OC)c1OC)C(c1ccccc1C)CC(=O)O2 (stereo not drawn)	-8.6%	·	-3.1%	·	6.2	·
O=C1CC(C(=O)Nc2cccc3ccccc23)C2(CCCC2)O1 (stereo not drawn)	1.5%	0.8%	-8.9%	22.2%	52.5	1.47µM*
N#CCN(CC#N)C(=O)C1c2ccccc2Oc2ccccc21	12.1%	-6.7%	-3.4%	-5.1%	-9.9	2.94µM*
Cc1cc(C)n(Cc2ccc(NC(=O)c3nn(C)cc3[N+](=O)[O-])cc2)n1	?	-0.3%	9.5%	-9.3%	-100.6*	·
Cc1ccc(NC(=O)/C=C/c2ccco2)cc1S(=O)(=O)N1CCCCCC1	2.82µM*	·	·	·	-89.2*	·
CN(C)C(=O)CSc1nc2ccc(N3C(=O)c4ccccc4C3=O)cc2s1	-17.3%	-12.1%	0.0%	34.4%	-65.4*	3.9%
SMILES	HCV inhibitor	Sm TGR inh	SARS PLpro yeast	Pf growth 48h	HCMV antiviral	Pf growth 96h
Cc1nn2c(N3CCN(C)CC3)c3c(nc2c1-c1ccccc1)CCCC3	-3.4%	-11.7%	-1.3%	66.1%	-17.1	9.28µM*
Cc1cc(=O)c2cc3nc(-c4cccnc4)oc3c(Br)c2o1	·	-11.9%	-3.0%	?	·	10.3%
CC(=O)[C@H]1CC[C@H]2[C@@H]3CC=C4C[C@@H](OS(=O)(=O)O)CC[C@]4(C)[C@H]3CC[C@]12C	-0.5%	·	·	·	-71.0*	·
C=C1CCc2c([nH]c3ccc(OCC(C)C)cc23)C1=O	?	0.0%	-3.1%	6.6%	-14.2	22.0%
CC(Oc1cc(F)ccc1[N+](=O)[O-])C(=O)N(C)CC(=O)Nc1ccccc1C(F)(F)F (stereo not drawn)	?	-13.3%	-1.2%	-4.8%	-2.1	-5.5%
COCCNC(=S)N/N=C1\CC(C)CC(C)(C)C1 (stereo not drawn)	9.3%	?	-0.2%	?	-76.0*	4.65µM*
Cc1ccc(-c2cc(C(F)F)n3ncc(C(=O)N4CCc5ccccc5C4)c3n2)cc1	11.2µM*	0.3%	1.3%	11.4%	-24.6	3.9%
COc1cccc(CNS(=O)(=O)c2cc(Br)ccc2Br)c1	·	·	·	·	-5.1	·
COc1ccc(C2=Nn3c(nnc3-c3ccccc3F)SC2)cc1OC1CCOC1 (stereo not drawn)	·	·	17.8%	·	127.2	·
CCC/C=N/Nc1nnc(Cc2ccc(OC)c(OC)c2)c(=O)[nH]1	22.9%	5.2%	1.1%	15.9%	37.1	1.0%
Cc1nc(NCCc2ccccc2)c2oc3ccccc3c2n1	10µM*	1.7%	-8.7%	0.9%	-80.7*	·
CCCC1CC(C)(c2csc(Nc3ccc(OCC)cc3)n2)OC1=O (stereo not drawn)	?	1.2%	-75.9%	?	-88.6*	?
CCOC(=O)COc1cc(C)c(Cl)cc1C(=O)c1ccn2nc(-c3ccc(OC)cc3)cc2n1	·	-1.9%	·	·	26.6	·
CC1(C(=O)NCc2cccs2)Cc2c(-c3ccc4c(c3)OCO4)ccnc2O1 (stereo not drawn)	·	·	·	·	-38.0	·
CCn1c(Cn2nnc(-c3ccccc3)n2)nnc1SCC(=O)Nc1ccc(C(C)=O)cc1	?	0.7%	1.9%	?	128.8	?
COc1ccc(N2CCC(CNC(=O)Nc3ccc(C)c(C)c3)C2)cc1 (stereo not drawn)	-5.7%[8.37 µM]	?	6.9%	-8.0%	10.8	-1.6%
